# Experimental data from PubChem BioAssay AID628 (Vanderbilt High Throughput Screening Facility, 2007).
# Out of some 64,000 compounds screened, about 2,200 (3.4%) were called active.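 Rule for the calls: active = calcium fluorescence response, raw or row-and-column corrected B-score, differing from the plate sample mean either way at a set confidence level, mostly lower; inactive = the rest.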 The sample as a whole holds a higher share of actives than the screen did.
# Target: Muscarinic acetylcholine receptor M1 (Rattus norvegicus) (UniProt P08482)
# Test: blocks the rat M1 muscarinic receptor response to acetylcholine (AID 628)
# Settings: CHO-M1 cells, Fluo-4 calcium, ACh EC80 antagonist mode; at 10 µM; active compounds read low
# Muscarinic acetylcholine receptor M1 (Rattus norvegicus), sequence (P08482 whole entry, looked up): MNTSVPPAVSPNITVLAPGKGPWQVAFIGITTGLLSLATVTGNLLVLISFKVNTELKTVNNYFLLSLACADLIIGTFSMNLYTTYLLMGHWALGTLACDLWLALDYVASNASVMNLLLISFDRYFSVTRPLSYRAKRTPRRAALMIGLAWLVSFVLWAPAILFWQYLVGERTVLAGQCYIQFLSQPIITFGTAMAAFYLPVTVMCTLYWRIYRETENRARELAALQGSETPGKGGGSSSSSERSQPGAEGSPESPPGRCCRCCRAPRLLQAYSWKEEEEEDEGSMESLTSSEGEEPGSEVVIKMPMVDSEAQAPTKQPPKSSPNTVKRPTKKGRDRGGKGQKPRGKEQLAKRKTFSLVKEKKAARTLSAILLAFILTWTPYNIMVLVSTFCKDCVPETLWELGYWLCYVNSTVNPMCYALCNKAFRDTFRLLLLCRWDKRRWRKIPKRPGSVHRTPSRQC
row,Structure (SMILES),B-score
1,C=CCNC(=O)C12CC3CC(C1)CC(C(=O)NCC=C)(C3)C2,0.561 (inactive)
2,O=C(Nc1ccccc1F)C1C2C=CC3(O2)C1C(=O)N(c1cccnc1)C3C(=O)NC1CCCCC1 (stereo not given),0.728 (inactive)
3,O=C(CSc1nnnn1C1CCCC1)Nc1ccc2c(c1)OCCO2,-1.53 (inactive)
4,CCOC(=O)c1c(C)n(C)c2ccc(OC)c(NC(=O)CN3CCC4(CC3)OCCO4)c12,-0.00466 (inactive)
5,CCN1CCN(c2c(Cl)cccc2NC(=O)c2ccc(Br)o2)CC1,-6.97 (active)
6,O=C(CSc1nc2ccccc2o1)N1CCN(c2ccc(Cl)cc2)CC1,-0.0538 (inactive)
7,N#Cc1c2c(c(-c3ccccc3)[nH]c1=O)CCCC2,-0.0345 (inactive)
8,Cc1cc(NC(=O)CSCc2nc(-c3cccc(Cl)c3)oc2C)no1,0.32 (inactive)
9,O=C(NC1=NCCS1)c1ccc(Cl)s1,-2.35 (active)
10,Cc1ccc2c(c1)NCC(C(=O)NC1CCC(C)CC1)O2 (stereo not given),0.906 (inactive)
11,CCOC(=O)CSc1nnc(NC(=O)c2cccc(S(=O)(=O)N3CCCCC3)c2)s1,-1.2 (inactive)
12,COC(=O)c1sc(=S)n(-c2ccccc2)c1N,0.339 (inactive)
13,OC(COc1ccc2ccccc2c1)CN1CCOCC1 (stereo not given),-0.165 (inactive)
14,CCCOc1ccc(C2c3c(oc4cc(C)c(C)cc4c3=O)C(=O)N2CCCN2CCOCC2)cc1 (stereo not given),-2.07 (inactive)
15,CC(=O)CSc1nnc(CSc2ncccn2)n1C1CCCCC1,0.586 (inactive)
16,CCOC(=O)c1c(NC(=O)CSc2nnc(C)c(=O)[nH]2)sc2c1CCC2,0.293 (inactive)
17,CCCN(CCC)CCNC(=O)c1cc2c(C)nc3ccccc3c2o1,0.00891 (inactive)
18,Cn1cccc1C(=O)NC(=O)COC(=O)Cc1coc2ccc3ccccc3c12,-0.0274 (inactive)
19,CN(C)CCSc1nc(N)c2c3c(sc2n1)COC(C)(C)C3,0.0678 (inactive)
20,CN(CCCC(=O)Nc1nccs1)S(=O)(=O)c1ccc(Cl)cc1,0.248 (inactive)

row,Structure (SMILES),B-score
1,COc1ccc(-c2noc(COc3ccc(Cl)c(C)c3)n2)cc1,-0.385 (inactive)
2,COc1ccc(-c2noc(CN(C)S(=O)(=O)c3ccc(C)cc3)n2)cc1,-3.11 (active)
3,Cn1c(=O)c2c(nc(Br)n2CCSc2nc3ccccc3o2)n(C)c1=O,0.536 (inactive)
4,C=C(C)Cn1c(N2CCN(CC)CC2)nc2c1c(=O)[nH]c(=O)n2C,0.423 (inactive)
5,Cc1ccc(S(=O)(=O)Nc2ccccc2CNc2c(C)n(C)n(-c3ccccc3)c2=O)cc1,0.193 (inactive)
6,CC12CN(Cc3ccccc3)CC(C)(CN(Cc3ccccc3)C1)C2=NO,-8.41 (active)
7,CCOC(=O)Cn1c(SC)nc2sc3c(c2c1=O)CC(C)(C)OC3,-0.00652 (inactive)
8,CCCCN(CC)C(=O)CN(C)S(=O)(=O)c1cccc2nsnc12,-0.0458 (inactive)
9,CC1=Nn2c(nnc2-c2ccccc2)SC1,-3.94 (active)
10,Cc1nc(SCC(=O)Nc2cc(C)on2)c2c3c(sc2n1)CCCC3,-0.235 (inactive)
11,CC1CCC(NS(=O)(=O)c2ccc3c(c2)n(C)c(=O)c(=O)n3C)CC1 (stereo not given),-0.853 (inactive)
12,O=C(CCCN1C(=O)CSc2ncccc21)N1CCN(c2cccc(C(F)(F)F)c2)CC1,-3.46 (active)
13,CCCCCn1c(SCCC(C)C)nc2c1c(=O)[nH]c(=O)n2C,-0.348 (inactive)
14,COc1ccccc1N1CCN(Cc2ccc(OC)c3ccccc23)CC1,0.229 (inactive)
15,CN(C)CCNC(=O)C(C(=O)c1ccccc1)n1ccccc1=O (stereo not given),0.0113 (inactive)
16,CCOc1ccccc1C1C(C(=O)OC)=CN(C)C=C1C(=O)OC,0.428 (inactive)
17,O=C(O)c1ccc(-n2cccc2)cc1O,-0.249 (inactive)
18,Cc1ccccc1N1C(=O)C2ON(c3ccccc3)C(c3ccncc3)C2C1=O (stereo not given),-0.292 (inactive)
19,CCC(=O)c1ccc(OCC(O)CN2C(=O)NC(C)(C)C2=O)cc1 (stereo not given),0.82 (active)
20,CCOc1ccc(CN(Cc2ccco2)C(c2cccs2)c2nnnn2C(C)(C)C)cc1 (stereo not given),-0.0188 (inactive)

row,Structure (SMILES),B-score
1,CC(=O)C1=C(O)C(=O)N(c2ccc(S(N)(=O)=O)cc2)C1c1ccccc1F (stereo not given),-0.56 (inactive)
2,COc1ccccc1Nc1ncc(C(C)=O)c(C)n1,-0.0613 (inactive)
3,CCOc1cc(/C=N/n2cnnc2)c(Br)cc1O,0.717 (inactive)
4,COc1ccc(-c2c(C)nn3c(N4CCC(C(=O)N5CCCCC5)CC4)cc(C)nc23)cc1OC,-0.265 (inactive)
5,CCCCOc1ccc(C(C)(O)CCN2CCOCC2)cc1 (stereo not given),-1.77 (active)
6,CCn1c(=N)n(CC(=O)c2cccc(OC)c2)c2ccccc21,-6.64 (active)
7,O=C(Nc1cccnc1)c1noc2c1CCCCC2,2.01 (active)
8,COc1ccc(S(=O)(=O)Nc2c(C)n(C)n(-c3ccccc3)c2=O)cc1,2.26 (active)
9,CCCc1[nH]nc2c1C(c1ccc(OC)c(Cn3nc(C)c(Br)c3C)c1)C(C#N)=C(N)O2 (stereo not given),-0.527 (inactive)
10,CC1CCCC(C)N1CCCNC(=O)c1cc2c(=O)n(C)c3ccccc3c2n1C (stereo not given),-3.75 (active)
11,Cc1ccc(-c2ccc(=O)n(CC(=O)NCCCN3CCCCC3)n2)cc1,-0.074 (inactive)
12,O=C(Nc1cccc(NC(=O)N2CCN(c3ccccc3)CC2)c1)N1CCN(c2ccccc2)CC1,-3 (active)
13,CCOc1ccccc1NC(=O)c1cc(S(=O)(=O)N2CCC3(CC2)OCCO3)ccc1F,-0.759 (inactive)
14,COC(=O)c1cc(NC2c3ccccc3C(=O)N2c2ccc(Cl)cn2)cc(C(=O)OC)c1 (stereo not given),0.743 (inactive)
15,OC(COc1cccc(OCC(O)CN2CCCC2)c1)CN1CCCC1 (stereo not given),-0.0676 (inactive)
16,O=C(CN1C(=O)CSc2ncccc21)N1CCOCC1,-0.0388 (inactive)
17,CCCc1[nH]nc2c1C(c1c(C)nn(-c3ccccc3)c1Cl)C(C#N)=C(N)O2 (stereo not given),-0.557 (inactive)
18,COc1ccc(C(=O)NCCc2ccc(S(N)(=O)=O)cc2)cc1OC,-0.216 (inactive)
19,Cc1ccc(C(C(=O)NC2CCCC2)N(Cc2ccco2)C(=O)CCC(=O)Nc2ccccn2)cc1 (stereo not given),-0.0611 (inactive)
20,COc1cc2cc(CN(CCN3CCCC3)C(=O)Nc3ccccc3Cl)c(=O)[nH]c2cc1OC,-0.424 (inactive)
